The campaign covered roughly 1,200 compounds. Fewer than 10 were called active. Calls follow the shape of the dose curve; as a rule, active = well fitted curve in the direction sought with a large enough effect; inconclusive = small, poorly fitted or top-dose-only effect, or another doubt; inactive = no such curve, though single readings can be large or run the other way. A selection follows.
target: Transcriptional regulator ERG (Homo sapiens) (UniProt P11308); experiment: qHTS for Small Molecule Inhibitors of the ERG Ets/DNA interaction: TR assay against cherry picks; details: ERG Ets domain-DNA fluorescence polarization, Texas red probe; series mostly up to 154 µM
Sequence (P11308 whole entry, looked up, the tested form may be a part): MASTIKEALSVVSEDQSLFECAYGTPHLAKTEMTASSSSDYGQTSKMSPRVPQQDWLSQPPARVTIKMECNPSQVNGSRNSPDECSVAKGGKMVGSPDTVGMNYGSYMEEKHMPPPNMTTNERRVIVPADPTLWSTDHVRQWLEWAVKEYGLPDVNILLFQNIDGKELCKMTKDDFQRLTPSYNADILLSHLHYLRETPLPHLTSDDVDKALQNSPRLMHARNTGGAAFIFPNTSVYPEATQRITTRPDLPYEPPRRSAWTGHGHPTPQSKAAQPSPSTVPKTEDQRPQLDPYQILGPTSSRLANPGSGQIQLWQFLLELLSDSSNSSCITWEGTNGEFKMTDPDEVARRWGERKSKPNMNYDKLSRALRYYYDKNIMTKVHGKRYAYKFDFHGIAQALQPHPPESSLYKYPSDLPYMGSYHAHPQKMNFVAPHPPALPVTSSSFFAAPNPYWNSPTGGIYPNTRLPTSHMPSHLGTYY
From the text: The Ets family of proteins is a family of ~30 conserved transcription factors defined by the presence of an ~85 amino acid domain referred to as the Ets domain, which mediates sequence-specific DNA binding to a core DNA element GGAA/T.The Ets family member ERG has been linked to several neoplasms. […] More extensive studies of the effects of over-expression of ERG in prostate cells have recently been carried out and have shown that over-expression of ERG results in increased invasion. […] We will carry out a high throughout screen to identify inhibitors of the interaction between ERG and DNA using a fluorescence polarization (FP) assay with a His-tagged ERG Ets domain and fluorescently-labeled DNA probes to develop small molecule inhibitors of this interaction as probes to test this hypothesis and lay the groundwork for the development of targeted therapies against ERG. This is the confirmation against the cherry picks in theprimary screening assay. NIH Molecular Libraries Probe Production Network [MLPCN] NIH Chemical Genomics Center [NCGC] Grant: NS066464 PI Name: John Bushweller, University of Virgina
1.5 ul of protein solution (1 uM ERG domain in 300mM KCl, 50mM Tris-HCl, 1mM EDTA, 1mM DTT, pH 7.5); 20 nl Control plate and compound library plate; 1.5 ul mixture of 5 nM Fluorescein-DNA and 100nM Texas-615-DNA solution in same buffer as above solution; measure fluorescence polarization sequentially for fluorescein (Excitation = 480 nm, Emission = 535s, 535p nm) and Texas red (Excitation = 555 nm, Emission = 632s, 632p nm).

outcome, inactive:
COc1ccc(CN2CCC(C(=O)N3CCCC(C)C3)CC2)cc1OC (stereo not given)
Cc1ccc(NS(=O)(=O)c2cc(Br)cnc2N)c(Cl)c1
CCOc1cc(S(=O)(=O)n2ccc(C)n2)ccc1Br
COc1ccc(NC(=O)C2CC(=O)n3c(nc4ccccc43)N2)cc1 (stereo not given)
COc1ccc(OC)c(NC(=O)c2cccc(NC(=O)c3ccccc3)c2)c1
COc1ccc(CNCCC2(C(C)C)CCOC(C)(C)C2)cc1 (stereo not given)
O=C(NCCCN1CCOCC1)c1ccc(CSc2ccc(Cl)cc2)cc1
O=C(CN1C(=O)CS/C1=C\c1nc(-c2ccc(Cl)cc2)cs1)Nc1cccnc1Cl
NCCNc1ccc2nnnn2n1
CCN(CC)S(=O)(=O)c1cccc(-c2nc3n(n2)Cc2ccccc2-3)c1
O=C(COc1ccc(-c2ccccc2)cc1)N1CCN(C(=O)c2cccs2)CC1
Cc1cc(/C=C(\C#N)C(=O)Nc2ccccc2)c(C)n1-c1ccc(C(=O)O)cc1
Cc1ccc(C=Nc2cccnc2N)cc1
CC(C)C1NC(=S)N(Cc2ccccc2)C1=O (stereo not given)
Cc1nc2ccccc2c(=O)n1NC(=O)c1cccnc1Cl
COc1ccc(CCn2c(C)cc(C(=O)COC(=O)c3cnc(C)cn3)c2C)cc1
CCC(CC)COC(=O)C(C#N)c1nc2ccccc2nc1N1CCN(CC)CC1 (stereo not given)
CCc1ccccc1N(CC(=O)NCc1ccco1)C(=O)CCC(=O)Nc1ccccn1
COc1ccc(NC(=O)CSCC(=O)N(C)Cc2cccc(OC)c2OC)cc1
CN(C)c1ccc2c3c(ccc(N(C)C)c13)C(=O)OC2
COc1ccc(NC(=S)NCc2ccc3c(c2)cc(C)n3C)cc1
Cc1cc2cc(CNC(=O)c3ccc(S(=O)(=O)N4CCCCC4)cc3)ccc2n1C
COc1cc(OC)c(N(C)S(=O)(=O)c2cccc(C(=O)NC(C)C3CC4CCC3C4)c2)cc1Cl (stereo not given)
Nc1nc(Cl)c2ncn(C3OC(CO)C(O)C3O)c2n1 (stereo not given)
CC(C)(C)c1ccc(OCC(=O)Nc2cccc(S(=O)(=O)NC3=NCCCCC3)c2)cc1
CCc1nc2ccccc2c(C(=O)NCc2ccccc2)c1C
COC(=O)c1cc(NC(=O)c2c(Cl)cnn2C)cc(C(=O)OC)c1
O=C(CC(c1ccccc1)c1cc(Cl)ccc1O)NCCCN1CCOCC1 (stereo not given)
Cc1cccc(N2C(=O)CC(Cn3nc(C)cc3C)C2=O)c1 (stereo not given)
CC1=CC(=O)C(C(C)C)=C/C1=C(\c1cc(C(C)C)c(OP(=O)(O)O)cc1C)c1ccccc1C(=O)O

— PubChem BioAssay AID651803 (National Center for Advancing Translational Sciences (NCATS), 2012)
